Test results published in PubChem BioAssay AID743286 (National Center for Advancing Translational Sciences (NCATS), 2014).
Hit rate of the full screen: of about 1,100 compounds, about 340 (31%) were called active. About 40% were inconclusive and are not listed. Calls come from the whole dose curve; as a rule, active = well fitted inhibition curve with a large enough effect; inconclusive = small, poorly fitted or top-dose-only effect; inactive = flat fitted curve, though single readings scatter. The list is a sample of the results.

molecular target: Phosphatidylinositol 5-phosphate 4-kinase type-2 alpha (Homo sapiens) (UniProt P48426); assay: qHTS for Inhibitors of PI5P4K: Confirmation in Primary Assay; details: PI5P4Kalpha enzyme, ADP-Glo luminescence, 60 min; series mostly up to 76.9 µM; activity change, negative = inhibition: at the top concentration; note: nearly all actives have a fitted effect of over 65% in size
Source text: In addition to finding PI5P, we discovered the type II phosphatidylinositol 5-phosphate 4-kinase (PI5P4K) family (alpha, beta, gamma isoforms) that catalyze the conversion of PI5P to PI(4,5)P2. Alternatively, PI(4,5)P2 can also be synthesized through phosphatidylinositol-4-phosphate (PI4P) by the type I phosphatidylinositol 4-phosphate 5-kinases (PI4P5K). These PI5P4K enzymes therefore represent one way by which cells can regulate endogenous PI5P levels and play important roles in insulin signaling and in stress responses. […] A qHTS PI5P4K-alpha ADP-Glo assay was developed to identify specific modulators of human PI5P4K, phosphatidylinositol-5-phosphate 4-kinase (Type II PIPK). This assay was screened against the MLSMR containing ~400,000 small molecules (PubChem AID 652105). To confirm that the hits were not interacting with the detection enzyme system, a 1536-well counterscreen against the ADP-Glo kit (Promega) was utilized, as described in Davis et al., 2013 [1]. Davis et al., PLoS One. 2013;8(1):e54127. NIH Chemical Genomics Center [NCGC] NIH Molecular Libraries Probe Centers Network [MLPCN] MLPCN Grant: MH096575 Assay Submitter (PI): Atsuo Sasaki, Beth Israel Deaconess Medical Center
2 microL of PI5P4Kalpha/substrate buffer (columns 1-2, 5-48) are dispensed into Greiner white solid bottom 1536-well assay plates; column 3 receives only PI5P4Kalpha buffer as 0x substrate controls; column 4 receives only substrate buffer as 0x PI5P4Kalpha controls. Final assay buffer consists of 0.038 M HEPES pH 7.4, 0.28 mM EGTA, 0.1% CHAPS, and 5% DMSO (final concentration). Compounds are then transferred via Kalypsys pin tool equipped with 1536-pin array (10 nL slotted pins, V&P Scientific, San Diego, CA). Following addition of compound, 1 microL of ATP (5 microM final concentration, all columns) is added to initiate the reaction. ATP is diluted in an assay buffer consisting of 0.02 M HEPES pH 7.4, 60 mM MgCl2, 15 microM ATP, and 0.1% CHAPS. The plates are then incubated at room temperature for 60 minutes. ADP-Glo reagent 1 is added (2 microL) and plates incubated for 45 minutes, before ADP-Glo reagent 2 (4 microL) is added and plates incubated for 30 minutes. They are then transferred to a ViewLux high-throughput CCD imager (PerkinElmer) wherein single end-point measurements of luminescence are acquired using a clear filter.
Potency is the fitted concentration of half-maximal effect.

Chain of Phosphatidylinositol 5-phosphate 4-kinase type-2 alpha (Homo sapiens) (P48426 whole entry, looked up, canonical isoform): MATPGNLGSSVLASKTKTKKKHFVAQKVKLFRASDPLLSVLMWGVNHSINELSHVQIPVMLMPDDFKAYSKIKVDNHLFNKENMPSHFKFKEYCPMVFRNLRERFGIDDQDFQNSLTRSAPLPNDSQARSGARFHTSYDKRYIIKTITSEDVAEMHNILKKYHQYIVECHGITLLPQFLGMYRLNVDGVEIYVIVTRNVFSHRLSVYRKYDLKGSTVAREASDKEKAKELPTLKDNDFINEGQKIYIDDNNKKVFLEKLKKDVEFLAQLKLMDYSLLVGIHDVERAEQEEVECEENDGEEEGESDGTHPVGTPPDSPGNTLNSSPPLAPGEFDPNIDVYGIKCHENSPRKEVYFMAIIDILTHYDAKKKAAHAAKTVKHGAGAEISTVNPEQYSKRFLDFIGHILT

Activity change, negative = inhibition, inactive:
Cc1nc(CS(=O)(=O)c2ccccc2)cc(N2CCOCC2)n1 1.26%, CCOC(=O)C1CCCN(C(=O)c2ccc(F)c(C)c2)CC1 (stereo not given) 3.34%, COCCNC(=O)c1cc(-c2ccccc2)sc1N -27.2%, O=C(NCCc1ccccc1)C(c1cccs1)N(C(=O)c1csnn1)C1CC1 (stereo not given) -0.725%, CC(C)(C)[C@H]1C=C(C(=O)N2CCOCC2)O[C@@H](OCc2ccc(CO)cc2)C1 12.7%, O=C(Nc1cccc2cccnc12)c1csc(COCCO)n1 -0.498%, CCCNC(=O)CSc1nnc(-c2ccco2)n1C -0.997%, O=C(COc1ccccc1)Nc1cccc(-c2ccc(N3CCOCC3)nn2)c1 -18.8%, CCCCC1Cc2[nH][nH]c(=O)c2C(c2ccc(F)cc2)O1 (stereo not given) -21.6%, NC(=O)C1CCN(CC(=O)Nc2ccc3c(c2)OCCO3)CC1 -1.63%, O=C(CCS(=O)(=O)c1ccc2c(c1)NC(=O)CS2)NCCc1ccc(Cl)cc1 -2.61%, O=C1NN=C2CCCCCC12 (stereo not given) 3.7%, CCC(=O)Oc1ccc(C(=O)Nc2c[nH]c(=O)[nH]c2=O)cc1 -4.14%, Cn1c(=O)oc2cc(S(=O)(=O)Nc3ccccc3)ccc21 -5.26%, COc1cccc2cc(C(C)N(CCCN3CCOCC3)C(=O)Nc3ccccc3)oc12 (stereo not given) 1.88%, CC1Cc2ccccc2N1C(=O)CNc1cccc(S(=O)(=O)N2CCCC2)c1 (stereo not given) -3.8%, COc1ccc(NC(=O)CSc2nnc(-c3ccco3)c(-c3ccco3)n2)cc1OC -19.8%, CCCCC1=CC2=C(c3ccco3)C(=O)C(C)(OC(=O)c3ccc(OC)cc3)C(=O)C2=CN1Cc1ccccc1 (stereo not given) -20%, O=C(NC1CC1)c1ccc(NC(=O)C2CCC2)cc1 0.977%, CCOc1ccc(NC(=O)N2CCC(n3nnc4ccccc43)CC2)cc1 1.23%, O=C(CSc1nc(O)cc(=O)n1-c1ccccc1)Nc1nc2ccccc2s1 -23.2%, COc1cc(Cn2c3ccc(NC(=O)CCc4ccccc4)cc3c(=O)n2C)ccc1F -2.41%, O=C(c1cccnc1)N(c1cc2sc(=O)oc2c2ccccc12)S(=O)(=O)c1ccccc1 -17.1%, CCCCn1c(=O)[nH]c(=O)c2c1nc(-c1ccc(-c3ccccc3Br)o1)n2CC -29.7%, O=C(CSC1=NCCS1)NCc1ccco1 -2.33%, COc1ccc2nc(SCC(=O)N3CCN(c4ccc(F)cc4)CC3)c(C#N)cc2c1 2.87%, O=C1NC(c2cccs2)Nc2ccccc21 (stereo not given) -12.8%, Cc1ccc(CNc2ncnc3ccc(-c4ccc(CO)o4)cc23)o1 -12.4%, CCOC(=O)C1=C(N)N(c2ccccc2)C(=O)C1 -3.07%, CCOc1ccc(S(=O)(=O)N(C(=O)c2ccco2)c2cc3sc(=O)oc3c3ccccc23)cc1 -1.84%, CC(=O)N1CCN(S(=O)(=O)c2cccc(C(=O)Nc3ccc(F)c(F)c3)c2)CC1 1.67%, CCOC(=O)c1cnc2cc(C)ccn2c1=O 0.0355%

Potency, active:
N#CC1=C2SCN(c3ccccc3)CN2C(=O)CC1c1cccs1 (stereo not given) 15.8 µM, O=c1cc(-c2ccccc2)[nH]n1-c1nc2ccccc2[nH]1 15.8 µM, COc1ccc(N2CSC3=C(C#N)C(c4cccc(OC)c4OC)CC(=O)N3C2)cc1 (stereo not given) 7.08 µM, O=C(NCc1cc([N+](=O)[O-])ccc1O)c1cccc(NS(=O)(=O)c2ccccc2)c1 14.1 µM, Nc1nc(Nc2ccccc2)sc1C(=O)c1ccccc1 7.94 µM, O=C(COC(=O)c1ccc(NS(=O)(=O)c2cccs2)cc1O)Nc1nc2ccccc2s1 20 µM, COC(=O)Cc1c(C)nc2nc(-c3ccc(C)cc3)[nH]n2c1=O 6.31 µM, O=C(NCc1ccco1)c1cc2ccc(O)cc2oc1=O 14.1 µM, COCCNC(=O)Nc1ccc2nc(-c3ccco3)c(-c3ccco3)nc2c1 6.31 µM, NC(=O)c1c(NC(=O)c2ccccc2)sc2c1CCC2 25.1 µM, Cc1ccc(-c2csc3ncnc(NCCC(=O)O)c23)cc1C 14.1 µM, CCc1nnc(NC(=O)CSc2sc3c(O)cc(=O)[nH]c3c2C#N)s1 12.6 µM, NC(=S)c1cc2ccc(O)cc2oc1=O 14.1 µM, COc1ccc(OC)c(NC(=O)COC(=O)c2cc3c(s2)CCC3)c1 12.6 µM, Cc1oc(-c2ccc(Cl)cc2)cc1-c1nn2c(-c3ccoc3C)nnc2s1 14.1 µM, CN(C)c1ccc2nc3ccc(=O)cc-3sc2c1 11.2 µM, CCc1c(C)sc(NC(=O)c2ccoc2C)c1C(N)=O 12.6 µM, N#Cc1c(SCC(=O)Nc2nccs2)sc2c(O)cc(=O)[nH]c12 15.8 µM
